# Assay results taken from PubChem BioAssay (NCI).
# The panel holds about 79,000 compounds, 15% with a hit somewhere; the sample as a whole holds those more often. Unmarked numbers belong to inactive results. Active and inactive are the calls of the source. Cut-off read from the data, not from the text of the source: active = growth inhibition above about 70%; inactive = the rest.
# Assays:
# [1] = NCI Yeast Anticancer Drug Screen. Data for the rad50 strain (AID 155);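 note: 0% = growth of vehicle-only cultures of the same strain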; settings: S. cerevisiae rad50 strain growth inhibition, active compounds read high
# Summary of the method: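 Vehicle-treated cultures provide the reference for the growth inhibition reported for compound-exposed, repair-deficient yeast.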
# [2] = NCI Yeast Anticancer Drug Screen. Data for the mec2-1 strain (AID 157); settings: S. cerevisiae mec2-1 strain, active compounds read high
# Summary of the method: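 Readout is yeast growth inhibition, normalised to vehicle-treated controls, in the mec2-1 strain exposed to compound.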
# [3] = NCI Yeast Anticancer Drug Screen. Data for the sgs1 mgt1 strain (AID 161);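 note: 0% = growth of cultures given vehicle only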; settings: S. cerevisiae sgs1 mgt1 strain, active compounds read high
# Summary of the method: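 Growth of a repair-deficient yeast mutant was monitored after compound treatment and expressed as inhibition relative to vehicle-treated cultures.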
# [4] = NCI Yeast Anticancer Drug Screen. Data for the cln2 rad14 strain (AID 165);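 note: 0% = growth equal to vehicle treated cultures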; settings: S. cerevisiae cln2 rad14 strain, active compounds read high
# Summary of the method: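 Relative to vehicle controls, growth inhibition of compound-treated cln2 rad14 yeast was recorded.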
# [5] = NCI Yeast Anticancer Drug Screen. Data for the bub3 strain (AID 167); settings: S. cerevisiae bub3 mutant strain, active compounds read high
# Summary of the method: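 Mutant yeast screening strain plus compound; vehicle-treated cultures serve as the 0% inhibition reference.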
# [6] = NCI Yeast Anticancer Drug Screen. Data for the mlh1 rad18 strain (AID 175); settings: S. cerevisiae mlh1 rad18 strain growth inhibition, active compounds read high
# Summary of the method: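 Test agents were incubated with a yeast strain of defined genotype (DNA damage repair defect). Inhibition of growth was derived by comparison with vehicle-exposed cultures.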
# [7] = at 5.0 µM (retest, dose inferred, filed as 0.5)
# [8] = at 50.0 µM (retest, dose inferred, filed as 5.0)
Compound,"growth inhibition [1, 7] [%]","growth inhibition [1, 8]",growth inhibition ([1]; at 50.0 µM),"growth inhibition [2, 7]","growth inhibition [2, 8]",growth inhibition ([2]; at 50.0 µM),"growth inhibition [3, 7]","growth inhibition [3, 8]",growth inhibition ([3]; at 50.0 µM),"growth inhibition [4, 7] [%]","growth inhibition [4, 8]",growth inhibition ([4]; at 50.0 µM),"growth inhibition [5, 7]","growth inhibition [5, 8]",growth inhibition ([5]; at 50.0 µM),"growth inhibition [6, 7]","growth inhibition [6, 8]",growth inhibition ([6]; at 50.0 µM)
Cc1cccc(C)c1N1C(=O)C2Nc3ccccc3SC2C1=O (configuration not stated),7,93% (active),98.5% (active),-1%,94% (active),98.7% (active),3%,96% (active),98.4% (active),2,90% (active),95.8% (active),1%,94% (active),98.3% (active),11%,95% (active),98.5% (active)
O=C(O)CC1(C(=O)O)CCCCC1,-9,15%,-16.4%,-4%,-1%,-16.6%,-5%,-13%,-21.6%,6,0%,18.4%,-13%,-14%,-6.9%,11%,17%,2.7%
O=C1C2=Cc3ccccc3CCN2c2ccccc21,4,4%,88.3% (active),-6%,-6%,90.7% (active),1%,1%,89.8% (active),-8,-8%,86.2% (active),2%,2%,89.8% (active),2%,2%,83.1% (active)
C/C(=C/c1ccccc1)C(=O)C1C(c2ccccc2)CC(O)C(C)C1c1ccccc1 (configuration not stated),11,86% (active),82.2% (active),1%,81% (active),91.2% (active),10%,86% (active),82.3% (active),-4,89% (active),88.4% (active),-5%,82% (active),77.8% (active),16%,90% (active),86.5% (active)
COc1ccc(C(=O)C(CN2CCCC2)CN2CCCC2)cc1,-1,75% (active),47.6%,4%,88% (active),88.1% (active),-5%,82% (active),44%,2,54%,7.4%,-5%,81% (active),59.5%,3%,79% (active),69.3%
O=C1/C(=C/O)CCc2c1ccc1ccccc21,15,98% (active),98.4% (active),9%,99% (active),99% (active),-9%,98% (active),99.1% (active),6,99% (active),97.7% (active),10%,98% (active),98.9% (active),17%,98% (active),96.2% (active)
O=C1CCCCCC1Cc1cc(O)c(CC2CCCCCC2=O)cc1O (configuration not stated),10,54%,91.8% (active),8%,34%,80.2% (active),12%,82% (active),86.5% (active),-6,32%,11.2%,-3%,33%,64.2%,8%,88% (active),35.2%
O=C(/C=C/C(=O)c1ccc(O)cc1)c1ccccc1,-1,89% (active),12.4%,-1%,85% (active),26.6%,-3%,82% (active),30.8%,3,90% (active),24.6%,-6%,87% (active),38.6%,-1%,94% (active),24.7%
CCOP(=O)(OCC)/C(=C\NC(=S)N=Nc1c(O)[nH]c2ccccc12)C(=O)OC,29,81% (active),19.6%,4%,89% (active),11.2%,6%,83% (active),7.85%,2,67%,46.1%,-8%,62%,13.8%,5%,84% (active),14.6%
CC(C)(C)c1ccc(O)c(C2CCCCC2)c1,5,99% (active),99.3% (active),-3%,100% (active),99.7% (active),-1%,99% (active),99.5% (active),-3,99% (active),99.5% (active),2%,99% (active),96.4% (active),-1%,100% (active),99% (active)
O=C(CBr)c1ccc2cc(Br)c3ccccc3c2c1,55,94% (active),64%,84% (active),96% (active),44%,98% (active),95% (active),68.5%,16,92% (active),46.1%,81% (active),94% (active),41.1%,83% (active),95% (active),61%
O=S1(=O)CS(=O)(=O)OCCCO1,10,10%,-15.7%,8%,8%,-32.8%,7%,15%,-23.4%,12,9%,-9.45%,7%,7%,-30.1%,11%,16%,-59.5%
Cc1occc1C(=S)Nc1ccc(Cl)c(C(=O)OCC2CC2)c1,-14,-3%,84.8% (active),-21%,5%,86% (active),-15%,-3%,81.4% (active),2,62%,82.5% (active),-3%,17%,80.2% (active),-2%,8%,16.2%
COc1ccc(NC(=O)OC(C)C)c(OC)c1,2,10%,-2.75%,-4%,4%,6.45%,-3%,7%,-21.4%,5,2%,45.4%,15%,42%,18.4%,3%,8%,-10.8%
O=C1c2ccccc2C(=O)c2sccc21,-97,91% (active),95.8% (active),-36%,51%,84.8% (active),-43%,62%,93.8% (active),-56,32%,56.3%,-36%,90% (active),90.5% (active),-75%,92% (active),93.9% (active)
N#Cc1cc2cccn2c2c1cnn2-c1ccccc1,-6,-5%,19%,8%,4%,-6.8%,-1%,-11%,-1.5%,3,7%,9.65%,6%,5%,-46.9%,-10%,12%,-2.95%
CC(=O)OC1C(C)OC(OC(=O)C2CCC3C(C2)OC2(CC(OC(=O)/C=C/c4ccccc4)C(C)CO2)C32CO2)C(OC2OC(C)C(O)C(OC(C)=O)C2O)C1O (configuration not stated),34,97% (active),87.9% (active),36%,99% (active),92% (active),30%,99% (active),91.5% (active),45,96% (active),88.1% (active),31%,99% (active),90.2% (active),31%,97% (active),85.2% (active)
CCN(CC)CCOC(=O)Cc1cccc2c(=O)cc(-c3cccs3)oc12,18,17%,18.7%,9%,16%,-9.35%,14%,18%,-16.4%,17,17%,8.25%,4%,14%,-20.6%,10%,16%,-36%
CCOC(=O)/C=C(\C)OCC,-5,25%,16.3%,-3%,2%,6.1%,-4%,3%,7.25%,-1,4%,76% (active),-5%,-4%,38.9%,-5%,7%,10.4%
